FAS TE block – inhibitors of human fatty acid synthase thioesterase domain. P49327. recombinant FAS-TE, OMFH fluorogenic substrate, fluorescence endpoint. inhibition, % at 15 µM. hit rate 0.67% among 360,000. AID 602261;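 active = compounds whose normalised, plate-corrected inhibition of enzyme fluorescence in the single-dose primary screen is 50% or more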;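 also: 0% = DMSO with enzyme and 100% = substrate without enzyme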
GRIN3A LBD mod – modulates the human NR3A ligand-binding domain | NR3A LBD differential scanning fluorimetry, Tm shift; 0% = protein alone, 100% = glycine-bound protein | Tm shift relative to glycine control, % at 25 µM | hit rate 2.5% among 340,000;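 active = melting temperature shift of at least 10% of the positive control shift, at one fixed dose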
MPTP block – inhibitors of mitochondrial permeability transition pore; isolated mouse mitochondria, Ca2+ swelling absorbance, 30 min; inhibition, % at 10 µM; hit rate 1.4% among 360,000; AID 602449;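 active = inhibition of 50% or more, scaled per plate between neutral and stimulator controls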;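 also: 0% = DMSO wells given calcium and 100% = 1 mM EGTA wells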
rCAG binder – binds r(CAG) RNA repeats | hit rate 1.3% among 370,000 | inhibition, % at 3 µM | AID 651821 | r(CAG) RNA repeat, TO-PRO-1 dye displacement fluorescence;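 active = inhibition above the plate cutoff, the mean of all test compounds on that plate plus 3 SD, cut at about 35% in these data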;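 also: 0% = DMSO alone and 100% = 100 µM mitoxantrone as full dye displacement; higher means more dye released from RNA so lower well fluorescence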
Myeloid diff 2 – compounds promoting myeloid differentiation | AID 624256 | hit rate 1% among 360,000 | ER-HoxA9 myeloid progenitors, lysozyme-GFP differentiation, flow cytometry | calls only at 10 µM;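 active = normalized GFP-positive differentiation at or above the plate's own cutoff, the solvent-only control mean plus 3 SD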;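 also: cells exposed to compound for four days before flow analysis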
rCAG bind conf – r(CAG) RNA repeat binding, confirmation; TO-PRO-1 dye displacement fluorescence; hit rate 70% among 4,300; shares compounds with rCAG binder; inhibition, % at 3 µM;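 active = inhibition above a per-plate cutoff, the mean inhibition of sample wells plus 3 SD, cut at about 35% in these data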;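 also: loss of TO-PRO-1 fluorescence as compound displaces dye from 1x1 AA loop RNA; 0% = DMSO only wells and 100% = 100 µM mitoxantrone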
DNA CAG counter – disrupts DNA CAG TO-PRO-1 complex, flagging rCAG hits | AID 652068 | d(CAG) DNA oligo TO-PRO-1 dye displacement, fluorescence | shares compounds with rCAG binder | hit rate 94% among 4,300 | inhibition, % at 3 µM;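 active = inhibition above its plate's cutoff, the mean test-well inhibition plus 3 SD, cut at about 4.8% in these data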;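 also: 0% = DNA dye mix with DMSO and 100% = 100 µM mitoxantrone; hits displace the dye from DNA and so lower well fluorescence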
dCAG dye DR – counter-screen for rCAG binders: inhibitors of DNA CAG TO-PRO-1 complex | shares compounds with rCAG binder | DNA CAG/GTC duplex TO-PRO-1 dye displacement fluorescence | IC50, µM | hit rate 20% among 250 | AID 686960; in the data active = IC50 below about 10 µM
* hit, by the source's call; i = inactive; ? = inconclusive; . = not tested or not shown. A selection: hits, their analogues and other compounds. The true share with any hit is near 5.7%.

SMILES	FAS TE block	GRIN3A LBD mod	MPTP block	rCAG binder	Myeloid diff 2	rCAG bind conf	DNA CAG counter	others
CC1(C(=O)Nc2ccccc2Br)CCN1C(=O)Cc1ccccc1Cl (configuration not stated)	-1	.	0	2	i	.	.
COc1ccc(NC(=O)CSc2n[nH]c(C)c2[N+](=O)[O-])cc1	1	1	1	3	i	.	.
CCC(=O)N1CCN=C1SCc1cccc(F)c1	-7	1	0	-4	i	.	.
O=S(=O)(Nc1ncccn1)c1ccc(NC(=S)N2CCN(Cc3ccc(F)cc3Cl)CC2)cc1	-3	2	-2	39*	i	38*	11*
O=C(NC(=S)N1CCN(c2ccc([N+](=O)[O-])cc2)CC1)c1ccccc1F	6	0	1	2	i	.	.
CC(C)(C)NC(=O)C(c1c[nH]c2ccccc12)N(C(=O)Cn1nnc(-c2ccc(Cl)cc2)n1)c1ccccc1F (configuration not stated)	45	3	0	10	i	.	.
CCOC(=O)C1=C(CC)Nc2ccccc2N/C1=N\S(=O)(=O)c1ccc(C(=O)OCC)cc1	-1	-15	1	41*	i	40*	9.1*
Cc1cc(Br)cn2c(Cc3ccsc3)c(-c3cccc(Br)c3)nc12	14	.	0	8	i	.	.
CC1=C(C(=O)OC(C)C)C(c2ccc(Cl)cc2)n2c(sc(=Cc3ccc(OCC(=O)O)cc3)c2=O)=N1 (configuration not stated)	-2	.	0	42*	i	64*	30*	dCAG dye DR=>30
O=C(Nc1c(C(=O)O)[nH]c2ccccc12)c1cccc(C(F)(F)F)c1	4	3	2	39*	i	21	3
Cc1cc(NS(=O)(=O)c2ccc(NC(=O)Cc3ccc(Cl)c(Cl)c3)cc2)no1	0	2	-3	49*	i	35*	8.8*
Cc1cccc(S(=O)(=O)Nc2nc3ccccc3nc2Nc2cccc(C(=O)O)c2)c1	-2	-1	0	53*	i	57*	20*
Cn1cccc1-c1nc2ccc(NC(=O)c3ccccc3)cc2[nH]1	-2	5	1	2	i	.	.
O=C(CCN1CCN(c2ccccc2)CC1)N/N=C/c1ccc(O)c(O)c1O	-9	-2	4	56*	i	45*	21*
C#CCOCCOCCOCCNc1nc(N2CCN(C(=O)[C@H](CCC(=O)O)n3cc(C(N)[C@H](C)CC)nn3)CC2)nc(N2CCN(C(=O)[C@H](CCC(=O)O)n3cc(C(N)[C@H](C)CC)nn3)CC2)n1 (some centres not stated)	-9	-1	-1	-7	i	.	.
COc1ccc(NC(=O)CSc2nnc3ccc(-c4cccnc4)nn23)c(OC)c1	-2	-1	-2	0	i	.	.
Cc1ccccc1CN1C(=O)c2ccccc2C1c1nnnn1Cc1ccccc1 (configuration not stated)	0	.	0	1	i	.	.
CCOC(=O)N1C(=O)C[C@](Sc2ccc(OC)cc2)(C(=O)N2CCCC2)[C@H]1c1ccc(OC)cc1	.	.	.	2	.	.	.
CCOC(=O)c1ccc(NC(=O)OC[C@@H]2CSCCS(=O)(=O)N2)cc1	.	.	.	1	.	.	.
CC1CCCCN1C(=O)c1ccc(C(=O)Nc2ccc(F)cc2)cc1 (configuration not stated)	-8	-4	2	-6	i	.	.
O=C(N/N=C1/CCSC1)c1cc(Br)ccc1O	-2	-11	0	41*	i	16	7.3*
CCS(=O)(=O)C1=NN2C(=N)/C(=C\c3ccc(SCc4ccco4)o3)C(=O)N=C2S1	-3	6	28	85*	i	89*	70*
CCCn1nc(NS(=O)(=O)c2cccc3nonc23)c2cc3cccc(C)c3nc21	5	-6	3	85*	i	78*	41*
O=C(O)c1cccc(NC(=O)c2cn(-c3ccccc3)nc2-c2ccc(F)cc2)c1	2	1	0	38*	i	25	5.5*
O=C(CSc1nc2ccccc2[nH]1)Nc1nc(-c2cccc(Br)c2)cs1	-10	0	0	58*	i	43*	21*
SMILES	FAS TE block	GRIN3A LBD mod	MPTP block	rCAG binder	Myeloid diff 2	rCAG bind conf	DNA CAG counter	others
CCCCC(=O)N1CCN(C(=O)c2ccc3nc(C)n(C4CCCC4)c3c2)CC1	.	.	.	-2	.	.	.
CCn1c(C(C#N)/C(=N\S(=O)(=O)c2cccs2)c2ccccc2)nc2ccccc21 (configuration not stated)	0	-1	1	37*	i	32	7.8*
CCc1c(-c2ccc(Br)cc2)ncn1CCc1ccccc1OC	.	.	.	2	.	.	.
Cc1ccc2cc(CN(c3cccc(C)c3C)S(=O)(=O)c3ccccc3)c(=O)[nH]c2c1	10	2	-1	3	?	.	.
COc1ccc(CNC(=O)COc2ccc(S(=O)(=O)N3CCOCC3)cc2)cc1	-6	-3	-1	-5	i	.	.
O=c1nc(Nc2cccc(Cl)c2)oc2cc(Cl)oc(=O)c12	6	-8	1	44*	i	56*	16*	dCAG dye DR=8.5*
COc1cc2c(cc1NC(=O)CSc1nccn1C)oc1ccccc12	16	-5	2	3	i	.	.
COc1ccc2ccccc2c1C=Nn1c(-c2n[nH]c3c2CCC3)n[nH]c1=S	.	.	.	48*	.	49*	18*
O=C(Nc1ccccc1F)c1csc([C@@H]2C[C@H](O)[C@@H](CO)O2)n1	-10	.	0	4	i	.	.
Nc1nc(-c2cc(O)ccc2[N+](=O)[O-])cc(-c2ccccc2)c1[N+](=O)[O-]	6	11*	1	57*	.	44*	24*
CC1(C(=O)NS(=O)(=O)c2ccc3ccccc3c2)CCN1C(=O)Cc1ccc(Cl)cc1Cl (configuration not stated)	0	.	2	52*	i	54*	18*
O=c1[nH]n2c(=O)c3c([nH]c2c1N=Nc1cccc(Cl)c1)CCC3	3	6	2	85*	i	73*	31*	dCAG dye DR=8.4*
Cc1cc(NS(=O)(=O)c2ccc(NC(=O)c3oc4ccccc4c3C)cc2)no1	-4	14*	-1	41*	i	41*	11*
CCC(NC(=O)CCc1c(C)c2cc3c(-c4ccccc4)coc3cc2oc1=O)C(=O)O (configuration not stated)	-1	1	0	37*	i	42*	9.4*
CC(=O)NCCn1c(SCc2cc(F)ccc2F)nc2ccccc2c1=O	0	0	2	-6	i	.	.
CC(=O)N1CCN(c2ccccc2NC(=O)COc2cc(C)ccc2C(C)C)CC1	7	-1	-1	-7	i	.	.

Screens from PubChem BioAssay.
